Screening results: PubChem BioAssay, Broad Institute
MITF TRPM1 inh: reduces MITF-dependent TRPM1 promoter luciferase signal | hit rate 0.83% among 330,000 | SK-MEL-5 TRPM1 promoter luciferase, 24 h | AID 488899 | inhibition, % at 12.5 µM;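 active means mean inhibition across replicates of 60% or more, whatever share of single replicates reaches that level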
LGR2 inh: Drosophila LGR2 receptor signaling inhibition | HEK293 LGR2, CRE-luciferase, bursicon-stimulated, 4 h | inhibition, % at 9.99 µM | hit rate 0.35% among 380,000 | AID 720647;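 active means drop in luminescence signal, shown as inhibition above about 50% in the replicate tests, limit read from the data, passing the limit was not always enough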;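 further: agonist challenge used bursicon conditioned medium at about half maximal strength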
EWS-Fli block: EWS/Fli transcriptional activity inhibition. A673 NR0B1-luciferase reporter, viability-normalised. inhibition, % at 12.6 µM. hit rate 0.67% among 350,000. AID 651661;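 active means mean inhibition of at least 50% after viability correction, with every replicate also passing that limit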;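 further: firefly luciferase signal divided by Alamar Blue viability fluorescence both relative to DMSO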
PAX8 reporter: PAX8 transcriptional activity inhibition. RMG-I TPO-luciferase reporter, SteadyGlo, 24 h. inhibition, % at 12.6 µM. hit rate 1.2% among 360,000. AID 652154;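 active means mean replicate inhibition at least 60% with every replicate also reaching 60%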;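 further: luciferase light reporting Pax8 driven TPO promoter activity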
EBV LMP1 NFkB: Epstein-Barr LMP1 NF-kappaB reporter inhibition | inhibition, % at 12.5 µM | LMP1-induced NF-kappaB luciferase reporter cells, luminescence | hit rate 0.69% among 350,000; in the data active means inhibition above about 41%
Shn3 inh set2: Schnurri-3 reporter inhibition in Clone20 osteoblasts. inhibition, % at 12.5 µM. Clone20 osteoblast Shn3 3'UTR firefly luciferase, 24 h. hit rate 0.52% among 360,000;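 active means mean inhibition of at least 75% with every replicate also reaching 75%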
Numbers stand for hits; ! = repeats disagree. A selection: hits, their analogues and other compounds. The true share with any hit is near 2.2%.

Screening Cc1ccccc1C(=O)N/N=C/c1ccccn1 returned MITF TRPM1 inh inactive, LGR2 inh 57, EWS-Fli block inactive, PAX8 reporter inactive, EBV LMP1 NFkB inactive and Shn3 inh set2 inactive.
Screening O=C(Nc1ccc(N2CCCCCC2)cc1)c1ccccc1Cl returned MITF TRPM1 inh inactive, LGR2 inh inactive, EWS-Fli block inactive, PAX8 reporter inactive, EBV LMP1 NFkB inactive and Shn3 inh set2 inactive.
`Cc1cccc[n+]1CCCCCCCCCC[n+]1ccccc1C` gave MITF TRPM1 inh inactive, LGR2 inh inactive, EWS-Fli block inactive, PAX8 reporter inactive, EBV LMP1 NFkB inactive and Shn3 inh set2 inactive.
Screening Cn1cc(-c2ccccc2C(N)=O)c(=O)c2cc(Cl)ccc21 returned MITF TRPM1 inh inactive, LGR2 inh inactive, EWS-Fli block inactive, PAX8 reporter inactive, EBV LMP1 NFkB inactive and Shn3 inh set2 inactive.
`Cc1onc(-c2c(Cl)cccc2Cl)c1C(=O)NC1C(=O)N2C1SC(C)(C)C2C(=O)O` (stereo unspecified) gave MITF TRPM1 inh inactive, LGR2 inh inactive, EWS-Fli block inactive, PAX8 reporter inactive, EBV LMP1 NFkB inactive and Shn3 inh set2 inactive.
Screening COc1ccc(C2c3ccc(O)cc3Oc3ncn(CCN4CCOCC4)c(=N)c32)cc1OC (stereo unspecified) returned MITF TRPM1 inh inactive, LGR2 inh inactive, EWS-Fli block inactive, PAX8 reporter inactive, EBV LMP1 NFkB inactive and Shn3 inh set2 inactive.
O=C(C(=O)N(Cc1ccccc1)Cc1ccccc1)c1c(-c2ccccc2)[nH]c2ccccc12 was read as MITF TRPM1 inh inactive, LGR2 inh inactive, EWS-Fli block inactive, PAX8 reporter 88, EBV LMP1 NFkB inactive and Shn3 inh set2 inactive.
For CN(C)c1ncc(S(=O)(=O)c2ccc(Cl)cc2)c(-c2ccccc2)n1 the results were MITF TRPM1 inh inactive, PAX8 reporter inactive, EBV LMP1 NFkB inactive and Shn3 inh set2 inactive.
Screening OC(COc1ccc(CNCCc2ccc(C(F)(F)F)cc2)cc1)CN1CCCCC1 (stereo unspecified) returned MITF TRPM1 inh 94, LGR2 inh inactive, EWS-Fli block inactive, PAX8 reporter inactive, EBV LMP1 NFkB inactive and Shn3 inh set2 inactive.
Screening COc1cc(/C=C(\C#N)c2ccccn2)ccc1OCc1ccccc1Cl returned MITF TRPM1 inh inactive, LGR2 inh inactive, EWS-Fli block inactive, PAX8 reporter inactive, EBV LMP1 NFkB 70 and Shn3 inh set2 inactive.
O=C(C1CCCC1)N1CC[C@@H]2[C@H](CO)Nc3ccc(C4=CCCCC4)cc3[C@@H]21 was read as LGR2 inh inactive, EWS-Fli block inactive and PAX8 reporter 90.
Oc1ccc2ccccc2c1/C=N/Nc1nnc(-c2ncc[nH]2)c2ccccc12 was read as MITF TRPM1 inh inactive, EBV LMP1 NFkB 59 and Shn3 inh set2 92.
Cc1nc2ncccn2c1-c1csc(Nc2ccccc2)n1 was read as MITF TRPM1 inh inactive, EWS-Fli block inactive, PAX8 reporter inactive, EBV LMP1 NFkB 40.5 and Shn3 inh set2 inactive.
Cc1cccc(Oc2cc(NC(=O)c3ccccc3)cc([N+](=O)[O-])c2)c1 was read as MITF TRPM1 inh inactive, EBV LMP1 NFkB inactive and Shn3 inh set2 87.
Screening COc1ccccc1NC(=O)N(C)C[C@H]1Oc2cc(Br)ccc2S(=O)(=O)N([C@@H](C)CO)C[C@@H]1C returned LGR2 inh inactive, EWS-Fli block inactive and PAX8 reporter inactive.
Screening O=C(/C=C/c1ccccc1)CC(O)(c1ccccc1)C(F)(F)C(F)F (stereo unspecified) returned MITF TRPM1 inh inactive, LGR2 inh inconclusive, EWS-Fli block 66, EBV LMP1 NFkB inactive and Shn3 inh set2 inactive.
N#C/C(=C\c1ccc([N+](=O)[O-])cc1)c1ccccn1 was read as MITF TRPM1 inh inactive, LGR2 inh inactive, EWS-Fli block inactive, PAX8 reporter inactive, EBV LMP1 NFkB inactive and Shn3 inh set2 inactive.
For COc1ccc(Nc2nc(-c3c(C)nc4ncccn34)cs2)cc1 the results were MITF TRPM1 inh inactive, EWS-Fli block inactive, PAX8 reporter inactive, EBV LMP1 NFkB inactive and Shn3 inh set2 inactive.
`CCCc1[nH]n(-c2nc3ccccc3s2)c(=O)c1C=NCCCOC` gave MITF TRPM1 inh inactive, LGR2 inh inactive, EWS-Fli block inactive, PAX8 reporter inactive, EBV LMP1 NFkB inactive and Shn3 inh set2 inactive.
`O=C(Cc1ccccc1)N1CC2(C1)[C@H](c1ccccc1)[C@H](CO)N2S(=O)(=O)Cc1ccccc1` gave LGR2 inh inactive, EWS-Fli block inactive and PAX8 reporter inactive.
Screening COc1ccc2sc(NC(=O)c3ccco3)nc2c1 returned MITF TRPM1 inh inactive, LGR2 inh 75, EWS-Fli block inactive, EBV LMP1 NFkB inactive and Shn3 inh set2 inactive.
Screening COc1ccccc1S(=O)(=O)N[C@H]1CC[C@@H](CCNC(=O)C2CCCC2)O[C@@H]1CO returned LGR2 inh inactive, EWS-Fli block inactive and PAX8 reporter inactive.
COc1cccc(S(=O)(=O)Nc2ccc3c(c2)[C@@H]2C[C@@H](CC(=O)NCc4ccc(Cl)cc4)O[C@@H](CO)[C@@H]2O3)c1 was read as LGR2 inh inactive, EWS-Fli block 55, PAX8 reporter 75! and Shn3 inh set2 inactive.
Screening C[C@@H]1CN([C@@H](C)CO)S(=O)(=O)c2ccc(-c3ccccc3)cc2O[C@H]1CN(C)S(=O)(=O)c1ccccc1F returned LGR2 inh inactive, EWS-Fli block inactive and PAX8 reporter 63.4.
CCOC(=O)c1cccc(NC2c3ccccc3C(=O)N2Cc2ccco2)c1 (stereo unspecified) was read as MITF TRPM1 inh inactive, LGR2 inh inactive, EWS-Fli block inactive, PAX8 reporter inactive, EBV LMP1 NFkB inactive and Shn3 inh set2 90.4.
For COc1ccc2c3c([nH]c2c1)[C@@H](CO)N(C(=O)CC1CC1)CC31CCN(C(=O)CC2CC2)CC1 the results were LGR2 inh inactive, EWS-Fli block inactive and PAX8 reporter inactive.
`CCOC(=O)C1(Cc2ccc(Cl)cc2)CCN(C(C)Cc2ccc(O)c(OC)c2)CC1` (stereo unspecified) gave MITF TRPM1 inh inactive, LGR2 inh inactive, EWS-Fli block inactive, PAX8 reporter inactive, EBV LMP1 NFkB inactive and Shn3 inh set2 92.
Screening O=C(Nc1ccc2c(c1)OCO2)N[C@@H]1CC[C@@H](CCNC(=O)C2CCCC2)O[C@H]1CO returned LGR2 inh inactive, EWS-Fli block inactive and PAX8 reporter inactive.
For CN1CCN(C2Cc3ccccc3Sc3cc(C(F)(F)F)ccc32)CC1 (stereo unspecified) the results were LGR2 inh inactive, EWS-Fli block inactive and PAX8 reporter inactive.
Cn1nnnc1Sc1ncnc2scc(-c3cccs3)c12 was read as MITF TRPM1 inh 88, EBV LMP1 NFkB 53 and Shn3 inh set2 inactive.
`COc1ccccc1CNC(=O)C[C@H]1C[C@@H]2c3cc(NC(=O)c4cccnc4)ccc3O[C@@H]2[C@H](CO)O1` gave LGR2 inh inactive, EWS-Fli block inactive and PAX8 reporter inactive.
